Our source for the inhibition values is PubChem BioAssay AID2315 (National Center for Advancing Translational Sciences (NCATS), 2010).

Each structure is given as a SMILES string. “And” between values parts separate entries of the source, which are not always exact repeats. Identical values can stand only once. In all, about 290,000 compounds went through this assay and about 27,000 (9.3%) were called active. No stated cut-off is given here; in the data, active means inhibition mostly above about 28% (no sharp cut-off); inactive means mostly below about 43%. Only a selection was taken, and actives are over-represented in it overall.

A short description of the test: A qHTS for Small Molecule Inhibitors of Shiga Toxin. Further: 0% is about no effect. As to conditions: Vero cells, Shiga toxin protein synthesis inhibition reporter; at 38.7 µM, hits give high values.
The inhibition is the change of the read-out against control, counted positive when it falls. On to `Nc1nonc1-n1nnc(C(=O)N/N=C/c2c[nH]c3ccccc23)c1-c1ccccc1`, for which the inhibition was -17% (inactive). In the case of `O=S(=O)(ON(c1ccccc1)S(=O)(=O)c1ccccc1)c1ccccc1`, the inhibition is -5.69% (inactive). For `N/C(=N\OC(=O)Nc1ccc(Cl)c(Cl)c1)c1ncc(C(F)(F)F)cc1Cl`, the inhibition is -18.1% (inactive). As to `O=C(O)/C=C\C(=O)Nc1ccc(OCc2ccccc2)cc1`, the inhibition is 43% (inactive). To `CC(=O)c1ccc2c(ccc3ccccc32)c1` belongs 50.4% (active); to `CC(=O)c1ccc(NC(=O)c2ccc3c(Cl)c4c(nc3c2)CCCC4)cc1`, -8.45% (inactive); to `COc1ccc(C(=O)Nc2c(N)nc(SCC(=O)Nc3ccc(C(C)=O)cc3)[nH]c2=O)cc1`, -1.66% (inactive). For `COc1ccccc1CNC(=O)C1CCN(S(=O)(=O)c2ccc3c(c2)OCCO3)CC1`, the inhibition is -11.4% (inactive). With `COc1ccc(/C=C/C(=O)c2cc(Br)ccc(=O)c2O)cc1`, the inhibition was 7.73% (inactive). With `CCCCCc1ccc(-c2ccc(OCC)cc2)nc1`, the inhibition is 43.4% (active). With `COC(=O)c1ccc(N2CCOCC2)c(NC(=O)c2ccc3c(c2)OCCO3)c1`, the inhibition was 17.9% (inactive).

Consider `Cc1sc2nc(SCCO)n(-c3ccccc3)c(=O)c2c1C`, for which the inhibition is -3.85% (inactive). To `CCOc1ccc(NC(=O)CCC(=O)NNC(=O)NC2CCCCC2)cc1` belongs -9.72% (inactive).

For `Nc1ccc(-c2nnc(-c3ccccc3)o2)cc1`, the inhibition is 71.6% (active). To `Cc1cccc(N2C(=O)NC(=O)/C(=C\c3cnn(-c4ccccc4)c3)C2=O)c1` belongs 65.5% (active); to `COc1cc(OC)c(C(=O)NC2CC(C)(C)NC(C)(C)C2)cc1OC`, -5.21% (inactive); to `CC(C)CC(=O)N/C(N)=N/c1nc2ccccc2s1`, 61.6% (active). Take `COc1ccccc1C(=O)NC(=S)NC12CC3CC(CC(C3)C1)C2`: the inhibition is -21.8% (inactive). Turning to `COC(=O)CCC(=O)N1CCCC(CO)(Cc2ccccc2)C1` (stereo not given), the inhibition is 110% (active). Regarding `O=C(Nc1ccc(Sc2ccc(Br)cc2)cc1)c1ccco1`, the inhibition is 60.3% (active). As for `CCCc1nnc(NC(=O)c2cc(OC)cc(OC)c2)s1`, the inhibition was 34.6% (inactive). To `CN(C)c1ccc(-n2cccc2/C=C2/SC(=Nc3ccc(F)cc3)NC2=O)cc1` belongs -12.2% (inactive); to `O=[N+]([O-])c1ccc(N(CCO)Cc2ccccc2)c([N+](=O)[O-])c1`, 6.65% (inactive). For `CC(C)(C)OC(=O)CNC(=O)c1[nH]cnc1C(=O)N[C@@H](Cc1ccccc1)C(=O)OCc1ccccc1`, the inhibition was 7.26% (inactive). In the case of `CCOC(=O)C(Cc1ccc(N)cc1)N1C(=O)c2ccccc2C1=O` (stereo not given), the inhibition is 7.65% (inactive). Regarding `Cc1cc(NC(=O)CCC(=O)N(Cc2ccccc2)C(C(=O)NC2CCCC2)c2ccc(C)o2)no1` (stereo not given), the inhibition is 11.3% (inactive). `Cc1ccc2c(c1)N(CC(=O)NCCc1ccc(Cl)cc1)C(=O)c1cccnc1O2`: the inhibition was 4.91% (inactive).

Take `CCOC(=O)c1cccc(NC(=O)CCc2nnc3ccc(N4CCOCC4)nn23)c1`: the inhibition was -1.45% (inactive). In the case of `COc1ccc(NC(=O)c2cccc(Cl)c2)c[n+]1[O-]`, the inhibition is -4.4% (inactive). Consider `CCOC(=O)Cn1c(=O)n(Cc2ccc(OC)cc2)c(=O)c2cccnc21`, for which the inhibition is -6.29% (inactive).

`O=C(Nc1ccc(S(=O)(=O)N2CCCCC2)cc1)c1cnccn1`: the inhibition is -1.88% (inactive). `COc1cc2c(cc1OC)/C(=C/C(=O)c1ccc(NC(C)=O)cc1)NCC2`: the inhibition was -6.51% (inactive).

Turning to `O=C(CSc1nc(C2CC2)nc2ccccc12)Nc1cccc(O)c1`, the inhibition was -5.2% (inactive). Regarding `COc1ccc(NC(=O)C2=CC(c3ccc(OC)c(OC)c3)=NS(=O)(=O)N2C)cc1`, the inhibition was 7.8% (inactive). On to `O=C(Nc1ncc([N+](=O)[O-])s1)C1COc2ccccc2O1` (stereo not given), for which the inhibition was 93.4% (active). Regarding `COc1ccccc1N1CCN(C(=O)CSc2ncnc3c2cnn3-c2ccc(C)c(C)c2)CC1`, the inhibition is 66.7% (active). In the case of `CCOC(=O)CSc1nnc(NC(=O)C2CC(=O)N(c3ccc(F)cc3)C2)s1` (stereo not given), the inhibition was -11.5% (inactive).

As to `CCOC(=O)c1ccc(NC(=S)N2CCCC2)cc1`, the inhibition was 8.67% (inactive).

In the case of `O=C1NC(c2ccccc2)Oc2ccccc21` (stereo not given), the inhibition was -5.27% (inactive). As to `O=[N+]([O-])c1cc(C(F)(F)F)ccc1NCCc1ccncc1`, the inhibition is 2.61% (inactive). Turning to `O=C(NC(=O)c1ccccc1)NC(=O)c1ccccc1`, the inhibition is -0.343% (inactive). `c1ccc(Nc2nc(-c3ccncc3)cs2)nc1`: the inhibition was 75.1% (active). In the case of `CC(C)(C)c1ccccc1NC(=O)CN1C(=O)NC2(CCCC2)C1=O`, the inhibition was -11.9% (inactive). To `COc1ccc(C(=O)Nc2cccc(S(C)(=O)=O)c2)cc1` belongs 21.9% (inactive); to `NNC(=O)c1nnn(-c2nonc2N)c1CN1CCCC1`, -1.91% (inactive); to `Cc1cc(C(=O)NC2CCN(Cc3ccccc3)CC2)n[nH]1`, -10.2% (inactive). On to `Cc1occc(=O)c1OCc1c(Cl)cccc1Cl`, for which the inhibition is -6.59% (inactive). As for `CN(Cc1ccccc1)C(=O)c1ccc(NC2=NC3CS(=O)(=O)CC3S2)cc1` (stereo not given), the inhibition was -3% (inactive). For `NS(=O)(=O)c1ccc(CNC(=O)c2cccc(Oc3ccccc3)c2)cc1`, the inhibition was 6.72% (inactive). Regarding `C(=N\Nc1ccc2ccccc2n1)/c1ccc2c(c1)OCO2`, the inhibition is 4.21% (inactive).

As for `CCOCc1nnc(NC(=O)CCS(=O)(=O)Cc2ccccc2)s1`, the inhibition is -3.13% (inactive). With `COc1ccc(C(CCN2CCOCC2)c2c(OC)cc(OC)c3c2OC(=O)CC3c2ccc(OC)cc2)cc1` (stereo not given), the inhibition was -0.588% (inactive). `COCCN1C(=O)C(=O)/C(=C(/O)c2ccc(S(=O)(=O)N3CCCCC3)cc2)C1c1ccc(OC)c(OC)c1` (stereo not given): the inhibition was 11% (inactive). As for `Cc1cccc(NC(=O)Nc2cccc(Oc3c(F)c(F)c(F)c(F)c3F)c2)c1`, the inhibition is -0.582% (inactive). To `CCN(CC)S(=O)(=O)c1cc(C(=O)Nc2ccccn2)ccc1C` belongs 119% (active); to `COc1ccc(CCNC(=O)CN2C(=O)COc3ccc(S(=O)(=O)N4CCCC4)cc32)cc1OC`, 22.2% (inactive). On to `COc1ccc(S(=O)(=O)NNC(=O)Nc2ccc(C)cc2)c(OC)c1`, for which the inhibition was -5.98% (inactive).

`CCc1nn(CCCC(=O)Nc2ccc(C)c(C)c2)c(=O)c2cc3occc3n12`: the inhibition was -3.08% (inactive). On to `CCCn1c(CCNc2nc(-c3ccc(OC)cc3)cs2)nc2ccccc21`, for which the inhibition is 20.9% (inactive). With `CCC(=O)Nc1ccc(C(=O)Nc2cccc(OC)c2)cc1`, the inhibition was 108% (active). Take `O=C(NN=C1CCC(=NNC(=O)c2cccnc2)CC1)c1cccnc1`: the inhibition is 45.2% (inactive). To `COc1cccc(C(=O)N2CCC(n3nccc3NC(=O)C3CCOC3)CC2)c1` (stereo not given) belongs -9.25% (inactive); to `CC(C)c1nnc(NC(=O)CCC(=O)N2CCN(c3cccc(Cl)c3)CC2)s1`, -4.62% (inactive). As to `CN(Cc1ccc(F)cc1Cl)S(=O)(=O)c1cccs1`, the inhibition is 39.1% (inactive).

Take `COc1ccc(NC(=O)CCC(=O)Nc2nnc(C3CCCCC3)s2)cc1`: the inhibition is -3.77% (inactive).

Regarding `O=C(N/N=C/c1ccco1)c1ccc(C(=O)N/N=C/c2ccco2)o1`, the inhibition is -3.95% (inactive). Consider `O=C(Cc1ccccc1)Nc1ccc(NC(=O)c2cccnc2)cc1`, for which the inhibition was -11.9% (inactive).

As for `O=C(O)Cc1csc(-c2cccc(Oc3ccccc3)c2)n1`, the inhibition was -2.34% (inactive) and 18.5% (inactive). As for `O=C(Nc1ccc(S(=O)(=O)N2CCCCC2)cc1)C1CC(=O)N(c2ccc(F)cc2)C1` (stereo not given), the inhibition was 29.9% (inactive). `Cc1cc(C)n(CCC(=O)N2CCN(S(=O)(=O)c3ccc(C)c(C)c3)CC2)n1`: the inhibition was -6.68% (inactive). Consider `Cc1ccc(F)cc1NC(=O)c1cccc(N(C)C)c1`, for which the inhibition is 116% (active). To `Nc1c(C(=O)c2cccs2)sc2nsc(SCCN3CCCCC3)c12` belongs 45.8% (active). In the case of `Cn1c(=O)n(C)c2cc(C(=O)Nc3ccc(Br)cc3)ccc21`, the inhibition was -10.4% (inactive).

As to `COc1ccc(S(=O)(=O)NCCCCOc2ccc(Cl)cc2)cc1`, the inhibition was -5.02% (inactive). Turning to `C=CCn1c(SCc2ccc(C(=O)NCCO)cc2)nc2ccccc2c1=O`, the inhibition is -5.58% (inactive). Turning to `COc1ccc(C(=O)CC2C(=O)N(C)C(=O)N(C)C2=O)cc1`, the inhibition is 13.8% (inactive). For `Cc1nc2nc(SCC(=O)Nc3cccc(F)c3)[nH]c2cc1Br`, the inhibition was 6.55% (inactive). Turning to `O=[N+]([O-])c1cnc2ccc3ccccc3c2c1`, the inhibition is 27.3% (inactive). To `O=C(c1c(F)cccc1Cl)N1CCN(c2ccccn2)CC1` belongs -18.5% (inactive); to `O=S(=O)(c1ccccc1)c1nc(Cc2ccccc2)oc1N1CCOCC1`, -8% (inactive).

With `CCOC(=O)c1sc(=NC(=O)/C=C/c2cccs2)n(C)c1C`, the inhibition was 88% (active). To `Cc1ccc(C(=O)Cn2cc([N+](=O)[O-])nc2C)cc1` belongs -7.99% (inactive). Consider `COCC(=O)N1CCCC(C(=O)c2ccc(C(F)(F)F)cc2)C1` (stereo not given), for which the inhibition is -8.8% (inactive).

For `CCCOc1ccc(N/C=C/C(=O)C(C)(C)C)cc1`, the inhibition is 49% (active). As for `CCOCCCN1C(=O)C2C(C(=O)Nc3ccc(OCC)cc3)C3C=CC2(O3)C1C(=O)NC1CCCCC1` (stereo not given), the inhibition is -6.78% (inactive). To `COc1ccc(OC)c(C(=O)c2ccc(C(=O)O)cc2)c1` belongs 29.1% (inactive). To `NC(=O)C1CCN(C(=O)CC2C(=O)NCCN2Cc2cccc(Oc3ccccc3)c2)CC1` (stereo not given) belongs -10.2% (inactive); to `O=C(NCCCO)c1cc2c([nH]c3ccccc32)c(-c2ccc(F)cc2)n1`, -5.91% (inactive). For the compound `Cc1cccc(NC(=S)NC(=O)c2ccc(Br)o2)c1`, the inhibition was 105% (active). In the case of `O=C(NCc1ccc2c(c1)OCO2)C(=O)NCC1OCCN1S(=O)(=O)c1ccc(F)cc1` (stereo not given), the inhibition was -4.86% (inactive). For the compound `Cc1ccccc1N1CC(C(=O)Nc2ccc3c(c2)OCO3)CC1=O` (stereo not given), the inhibition is 21.6% (inactive).

For the compound `CCOc1cc(CN2CCN(C(=O)CC(C)C)CC2)ccc1OC`, the inhibition was 21.9% (inactive). With `Cc1cccc(NC(=O)Cn2cc(C(=O)c3ccco3)c3ccccc32)c1`, the inhibition is -14.6% (inactive). To `N#Cc1c(-c2ccccc2)nc(SCc2cccc(C(F)(F)F)c2)[nH]c1=O` belongs -1.96% (inactive); to `C/C(=N/OC(=O)c1cccc(C(F)(F)F)c1)c1cnccn1`, -18.2% (inactive).
